IDE exosite inh: displaces the probe from the exo-site of human IDE; z-score at 20 µM; purified IDE, FL-6b probe fluorescence polarization; active compounds read low; P14735; actives 6.3% (n = 17,000);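 active means z-score of -3 or lower, meaning strong loss of probe binding signal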;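 further: His-tagged human IDE residues 42-1019 made in E. coli with 30 nM FL-6b probe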
Starred values were filed as active, the others as inactive. The sample as a whole holds a higher share of hits than the screen did.

SMILES	IDE exosite inh
CC(=O)N1CCCCN2[C@H](CO)[C@H](c3ccc(-c4cccc(C)c4)cc3)[C@@H]2C1	3.6
CC(C)C#Cc1ccc([C@H]2[C@@H](CO)N(C(=O)C3CCOCC3)[C@H]2C#N)cc1	1.1
CC(=O)N1CC(=O)N2[C@@H](CO)[C@H](c3ccc(-c4ccc(C(=O)N(C)C)cc4)cc3)[C@@H]2C1	4.6
COc1cccc(NC(=O)N2CC3(C2)[C@@H](c2ccccc2)[C@@H](CO)N3C(C)=O)c1	1.4
COc1ccc(-c2ccccc2[C@@H]2[C@H](C#N)N(C(=O)C3CC3)[C@H]2CO)cc1	-0.72
Cn1cnc(S(=O)(=O)N2CCCCN3[C@H](CO)[C@H](c4ccc(-c5ccc(F)cc5)cc4)[C@@H]3C2)c1	3.9
Cc1ccc(-c2ccc([C@H]3[C@H](CO)N4C(=O)CN(C(=O)c5ccncc5)C[C@@H]34)cc2)cc1	-3.2*
CCCC#Cc1ccc([C@H]2[C@H](CO)N3C(=O)CN(C(=O)CN4CCOCC4)C[C@@H]23)cc1	1.2
COc1ccc(-c2ccc([C@H]3[C@@H](CO)N4C(=O)CN(C(=O)c5cccnc5)C[C@H]34)cc2)cc1	-4.9*
C[C@H]1CN([C@@H](C)CO)C(=O)CCCn2cc(nn2)CO[C@H]1CN(C)C(=O)Nc1ccc2c(c1)OCO2	-0.56
N#C[C@@H]1[C@@H](c2ccc(C#Cc3ccccc3F)cc2)[C@@H](CO)N1C(=O)C1CCC1	1.6
CN(C[C@H]1[C@H](c2ccccc2)[C@@H](CO)N1C(=O)c1ccccc1)C(=O)C1CCC1	2.7
CCC(=O)Nc1ccc2c(c1)C(=O)N(C)C[C@H](OC)[C@H](C)CN(C(=O)Cc1cccnc1)[C@H](C)CO2	2.1
O=C(c1ccncc1)N1CC(=O)N2[C@H](CO)[C@H](c3ccc(-c4cccnc4)cc3)[C@@H]2C1	1.6
O=C(CC1CC1)N1CC2(C1)[C@@H](c1ccccc1)[C@H](CO)N2C(=O)c1ccccn1	-0.56
CC(C)NC(=O)N1[C@H](C#N)[C@@H](c2ccc(C#CC3CC3)cc2)[C@@H]1CO	4.7
C/C=C/c1ccc([C@H]2[C@@H](CNC(C)C)N(Cc3cccnc3)[C@H]2CO)cc1	5.6
C/C=C/c1ccc([C@@H]2[C@@H](C#N)N(S(=O)(=O)c3cccc(F)c3)[C@@H]2CO)cc1	4.4
O=C(CC1CC1)N1CC(=O)N2[C@H](CO)[C@@H](c3ccc(-c4cccnc4)cc3)[C@@H]2C1	-1.3
CCS(=O)(=O)N1CC(=O)N2[C@H](CO)[C@@H](c3ccc(-c4ccccc4)cc3)[C@@H]2C1	-5.4*
O=C(C1CCC1)N1CC(=O)N2[C@@H](CO)[C@@H](c3ccc(C4=CCCCC4)cc3)[C@@H]2C1	-3.9*
N#Cc1ccc(-c2ccc3c(c2)[C@H]2[C@H](CCN2C(=O)c2cccnc2)[C@@H](CO)N3)cc1	1.7
COc1cccc(-c2ccc([C@@H]3[C@H]4CN(C(=O)NC(C)C)CC(=O)N4[C@H]3CO)cc2)c1	-12*
O=S(=O)(Cc1ccccc1)N1CCCCN2[C@H](CO)[C@H](c3ccc(-c4cncnc4)cc3)[C@@H]2C1	1.4
O=C(CN1CCOCC1)N1CCCCN2[C@H](C1)[C@@H](c1ccc(Br)cc1)[C@@H]2CO	1.1
SMILES	IDE exosite inh
C[C@@H]1CCCCO[C@H](CN(C)S(=O)(=O)c2cn(C)cn2)[C@H](C)CN([C@@H](C)CO)C(=O)c2cc(NC(=O)Nc3cccc4ccccc34)ccc2O1	-1.7
O=C(c1cccnc1)N1CC(=O)N2[C@H](CO)[C@@H](c3ccc(-c4ccccc4F)cc3)[C@H]2C1	0.12
O=C(O)C[C@@H]1CC[C@H]2[C@@H](COC[C@H](O)CN2S(=O)(=O)c2ccc(Oc3ccccc3)cc2)O1	1.7
O=C(Cc1ccccn1)N1[C@@H](CO)[C@@H]2c3ccccc3NC[C@@H]21	1.6
CCC(=O)N1CC(=O)N2[C@H](CO)[C@H](c3ccc(-c4cccnc4)cc3)[C@H]2C1	-3.1*
COc1cccc(C#Cc2ccc([C@@H]3[C@@H](CO)N4C(=O)CN(C(=O)Cc5cccnc5)C[C@@H]34)cc2)c1	-1.4
O=C(NC1CCCCC1)N1CC(=O)N2[C@H](C1)[C@@H](c1ccc(-c3ccccc3)cc1)[C@@H]2CO	-9.1*
O=C(c1cnccn1)N1CC(=O)N2[C@@H](CO)[C@H](c3ccc(/C=C/c4ccccc4)cc3)[C@@H]2C1	-6.5*
CO[C@@H]1CC[C@@H]2CCOc3c(C#N)cccc3C(=O)N(C)C[C@@H](c3ccccc3)CC(=O)N(C)C[C@H]1O2	-0.64
Cc1cccc(-c2ccc([C@@H]3[C@@H](CO)N4C(=O)CN(C(=O)c5cnccn5)C[C@H]34)cc2)c1	-7.1*
Cc1ccccc1-c1ccc([C@@H]2[C@@H](CO)N3C(=O)CN(C(=O)c4ccc(F)cc4)C[C@H]23)cc1	-0.12
CCS(=O)(=O)N1Cc2cc(C(=O)N(C)C)nc(-c3cccc(-c4ccc(C#N)cc4)c3)c2[C@@H]1CCO	1.4
COc1ccccc1-c1ccc(C2[C@@H]3CN(Cc4nccs4)C[C@H]2N3)cc1 (stereo partly specified)	-0.059
COc1ccc(-c2ccc([C@@H]3[C@@H](CO)N(C(=O)c4cccc(F)c4)[C@H]3C#N)cc2)cc1	11
O=C(CN1CCOCC1)N1CCCCN2[C@H](CO)[C@H](c3ccc(-c4ccccc4F)cc3)[C@H]2C1	-0.75
COc1ccc2c3c(n(C)c2c1)[C@H](CO)N(C(=O)Nc1ccc(F)cc1)CC31CN(S(=O)(=O)c2cn(C)cn2)C1	0.38
O=C(Nc1cccc(F)c1)N1CCCCN2[C@@H](CO)[C@@H](c3ccc(C#Cc4cccnc4)cc3)[C@@H]2C1	-1.3
O=C(c1cccnc1)N1CCCCN2[C@H](C1)[C@@H](c1ccc(C#Cc3ccccn3)cc1)[C@@H]2CO	-3.8*
CN(C)CC(=O)N1CCCCN2[C@@H](CO)[C@@H](c3ccc(-c4ccccc4)cc3)[C@@H]2C1	-0.78
COc1ccc(C#Cc2ccc([C@H]3[C@H](CO)N4CCCCN(C)C[C@@H]34)cc2)cc1	0.046
O=C(c1cccc(F)c1)N1CCCCN2[C@H](CO)[C@@H](c3ccc(/C=C/c4ccccc4)cc3)[C@@H]2C1	2.4
O=C(Nc1ccccc1F)N1CC(=O)N2[C@H](CO)[C@@H](c3ccc(-c4ccccc4)cc3)[C@H]2C1	-1.4
O=C(Nc1cccc(Cl)c1)N1[C@@H]2CNC[C@H]1C2c1ccc(-c2ccccc2)cc1 (stereo partly specified)	0.92
O=C(CN1CCOCC1)N1CCCCN2[C@H](CO)[C@H](c3ccc(C#Cc4ccccc4F)cc3)[C@H]2C1	-5.5*
O=C(c1cccc(F)c1)N1CC(=O)N2[C@H](C1)[C@H](c1ccc(/C=C/c3ccccc3)cc1)[C@@H]2CO	-2.3
O=C(Nc1ccccc1F)N1CCCCN2[C@H](CO)[C@@H](c3ccc(-c4cccnc4)cc3)[C@@H]2C1	-1.5
COCC(=O)N1CC(=O)N2[C@H](C1)[C@H](c1ccc(-c3ccccc3F)cc1)[C@@H]2CO	0.35
CCCNC(=O)N1CC(=O)N2[C@H](CO)[C@H](c3ccc(-c4ccc(F)cc4)cc3)[C@H]2C1	0.88

Source: PubChem BioAssay (Broad Institute)
